High-throughput results: PubChem, National Center for Advancing Translational Sciences (NCATS)
Rows were chosen to be rich in hits. Some 1.6% of all compounds tested hit in one or more screens of this group.
gsp antag: qHTS for Antagonists of gsp, the Etiologic Mutation Responsible for Fibrous Dysplasia/McCune-Albright Syndrome: qHTS | hit rate 0.4% among 340,000 | gsp-mutant cells, cAMP HTRF, 30 min | Potency, µM (highest dose often 76.9 µM), inactives show top-dose activity change, negative = inhibition, hits mostly inhibitors; calls by dose curve; cell line not stated here;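 also: intracellular cAMP measured with PDE inhibitor Ro 20-1724 present during compound exposure; potency is read from the fitted curve at half-maximal effect; % is scaled to controls: 0 for no effect and ±100 for the full control effect; nearly all actives have a fitted effect of over 65% in size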
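Cells, 2000/well, grown 16–24 h in DMEM 10% FBS with 0.5 mg/ml G418, then compounds plus […] (300 uM addition stock), 30 min at 37C. cAMP read by HTRF (cAMP-d2 and anti-cAMP antibody-K in lysis buffer) after 30 min RT.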
Giardia kill: Small Molecules that selectively kill Giardia lamblia: qHTS. hit rate 0.15% among 340,000. activity change, % at 7.66 µM, hits read low. Giardia lamblia trophozoite viability; in the data active = activity change below about -80%; inconclusive = between about -30% and that limit;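 also: parasites exposed to compound for two days anaerobically before the ATP read; % is scaled to controls: 0 for no effect and ±100 for the full control effect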
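Anaerobic 48 hrs incubation at 37 deg C of 100 trophozoites/well with test compounds; ATPLite 1-Step luminescence, 15-30 min RT, reports cellular ATP as viability.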
FBPA coupling cs: qHTS Assay for Inhibitors of Fructose-1,6-bisphosphate Aldolase from Giardia Lamblia: Coupling assay counterscreen; coupling enzyme system counterscreen, AmpLite Red fluorescence; activity change, negative = inhibition, % at 58.2 µM, hits read low; hit rate 0.67% among 290,000; AID 2472, 2010; in the data active = activity change below about -30%; also: % is scaled to controls: 0 for no effect and ±100 for the full control effect
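Fluorescence at 525 nm excitation and 598 nm emission measured inhibition of the coupled detection system without aldolase. Compounds (at 57.5 uM final) were preincubated 10 min at room temperature with coupling enzyme reagent before a 20 min substrate/AmpLite Red step.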
gsp agonist: qHTS for Agonist of gsp, the Etiologic Mutation Responsible for Fibrous Dysplasia/McCune-Albright Syndrome: qHTS; gsp mutant cells, cAMP HTRF, 30 min; AID 624287, 2012; hit rate 0.13% among 340,000; Potency, µM (titrated, usually from 76.9 µM), inactives show at the highest dose activation (cAMP increase), most hits filed as activators; active = well fitted activation curve with a large enough effect; inconclusive = small, poorly fitted or top-dose-only effect, or another doubt; inactive = no such curve, though single readings can be large or run the other way; cell line not stated here;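 also: phosphodiesterase inhibitor Ro 20-1724 added with compounds to block cAMP breakdown; potency is read from the fitted curve at half-maximal effect; nearly all actives have a fitted effect of over 60% in size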
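Cells in DMEM/10% FBS with G418 were pretreated with compounds in DMSO plus […] (300 uM stock) for 30 min at 37C. cAMP was measured by HTRF (cAMP-d2 plus anti-cAMP antibody-K) after 30 min at room temperature.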
RXFP1 antagonist: qHTS Assay for Antagonists of the Relaxin Receptor RXFP1; Relaxin receptor 1 (Homo sapiens), Q9HBX9; HEK293-RXFP1, relaxin-stimulated cAMP HTRF, 30 min; hits give low values; activity change, negative = inhibition, % at 57.5 µM; hit rate 0.59% among 350,000; AID 1259400, 2018;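 active = activity change of -60% or lower, but not beyond a set lower limit; inconclusive = change between -60% and -40%, or beyond the set limit; inactive = change above -40%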; also: % is scaled to controls: 0 for no effect and ±100 for the full control effect
Target sequence (Q9HBX9 whole entry, looked up): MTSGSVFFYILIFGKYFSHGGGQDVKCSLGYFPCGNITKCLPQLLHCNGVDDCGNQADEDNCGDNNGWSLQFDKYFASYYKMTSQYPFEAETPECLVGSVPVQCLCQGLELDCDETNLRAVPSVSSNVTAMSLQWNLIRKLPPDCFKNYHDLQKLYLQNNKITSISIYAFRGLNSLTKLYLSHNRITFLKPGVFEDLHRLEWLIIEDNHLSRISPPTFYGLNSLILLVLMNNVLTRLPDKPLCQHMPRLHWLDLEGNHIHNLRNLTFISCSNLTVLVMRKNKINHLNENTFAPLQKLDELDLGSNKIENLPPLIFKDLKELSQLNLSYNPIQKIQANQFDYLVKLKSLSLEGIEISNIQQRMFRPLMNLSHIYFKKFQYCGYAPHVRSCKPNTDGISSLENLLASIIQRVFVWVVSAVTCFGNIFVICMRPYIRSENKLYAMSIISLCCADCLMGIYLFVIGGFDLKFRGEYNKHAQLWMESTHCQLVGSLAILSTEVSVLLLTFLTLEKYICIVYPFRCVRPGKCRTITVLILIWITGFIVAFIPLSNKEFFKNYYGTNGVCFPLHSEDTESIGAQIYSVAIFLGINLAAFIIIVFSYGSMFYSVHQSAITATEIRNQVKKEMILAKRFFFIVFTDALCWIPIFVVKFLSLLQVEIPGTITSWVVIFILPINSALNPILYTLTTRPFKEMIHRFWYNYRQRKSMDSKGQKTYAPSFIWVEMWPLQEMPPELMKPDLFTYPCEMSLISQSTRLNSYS
RXFP1 agonist: qHTS Assay for Agonists of the Relaxin Receptor RXFP1. Relaxin receptor 1 (Homo sapiens), Q9HBX9. HEK293T-RXFP1 cAMP TR-FRET, 30 min; response scale: percent of porcine relaxin response, buffer zero. Potency, µM (top dose mostly 57.5 µM), without a hit: top-dose activation, hits mostly activators. hit rate 0.3% among 370,000. AID 2676, 2010; active = well fitted activation curve with a large enough effect; inconclusive = small, poorly fitted or top-dose-only effect; also: potency is read from the fitted curve at half-maximal effect; % is scaled to controls: 0 for no effect and ±100 for the full control effect; nearly all actives have a fitted effect of over 60% in size
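cAMP rise read by TR-FRET after 30 min, 37C compound exposure (up to 58 uM) in RXFP1-transfected HEK293 cells with Ro 20174 present. EC50 from Hill-equation fits, with 29 nM porcine relaxin as 100% and buffer as basal.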
Active calls of the source: *; [ ] = another dose, or the depositor's remark.

COc1ccc(Cn2c(C(=O)O)c(CNCCc3ccccc3Cl)c3ccc(C)cc32)cc1 was read as RXFP1 antagonist -7 and RXFP1 agonist 4%.
Screening O=C1S/C(=C\C=C\c2ccco2)C(=O)N1c1ccccc1 returned gsp antag -11%, Giardia kill 51, FBPA coupling cs 2, gsp agonist 28%[15.4 µM], RXFP1 antagonist inconclusive and RXFP1 agonist 0%.
C/C(Cn1nnc([N+](=O)[O-])n1)=N\NC(=O)c1ccccc1 was read as gsp antag -1%, Giardia kill -27, FBPA coupling cs -40*, gsp agonist -59%, RXFP1 antagonist 3 and RXFP1 agonist 1%.
For CC1CCCC(NCC(O)COC(c2ccc(F)cc2)c2ccc(F)cc2)C1C (stereo not given) the results were gsp antag 11%, Giardia kill 1, FBPA coupling cs -1, gsp agonist -16%[15.4 µM], RXFP1 antagonist -69* and RXFP1 agonist -1%.
For COc1ccc(/C=C2\SC(=O)N(CCC(=O)Nc3ccc(S(=O)(=O)Nc4nccs4)cc3)C2=O)cc1 the results were gsp antag -19%, Giardia kill 0, FBPA coupling cs 2, gsp agonist 0%[15.4 µM], RXFP1 antagonist -36 and RXFP1 agonist 0%.
For COCCOC(=O)/C(=C\c1cc(C(C)(C)C)c(O)c(C(C)(C)C)c1)C(C)=O the results were gsp antag -23%, Giardia kill -7, FBPA coupling cs -2, gsp agonist 24%, RXFP1 antagonist -35 and RXFP1 agonist 0%.
CCc1sc(C(=O)Nc2nc(-c3ccccn3)cs2)cc1C was read as gsp antag -2%, Giardia kill -2, gsp agonist -4% and RXFP1 antagonist -69*.
Screening CC1=CC[C@@]2(CO)COC(c3ccccc3O)C1C2 (stereo not given in full) returned FBPA coupling cs 0.
For CCc1c(C(=O)O)[nH]c2ccc(Br)cc12 the results were gsp antag 11%, Giardia kill 2, FBPA coupling cs 8, gsp agonist 4µM*, RXFP1 antagonist 21 and RXFP1 agonist inconclusive.
Screening COc1ccccc1CNC(=O)CSc1ccc(C)cc1 returned gsp antag 4%, Giardia kill -12, FBPA coupling cs -30*, gsp agonist 25%, RXFP1 antagonist 20 and RXFP1 agonist -1%.
`COc1ccc(C2CC(=O)N3CN(c4ccc(C)c(Cl)c4)CSC3=C2C#N)cc1` (stereo not given) gave gsp antag -12%, Giardia kill -8, FBPA coupling cs -36*, gsp agonist 22%, RXFP1 antagonist 8 and RXFP1 agonist 6%.
COc1cccc(CNC(=O)COC(=O)/C(C#N)=C/c2ccc(N(C)C)cc2)c1 was read as gsp antag 11%, Giardia kill 6, gsp agonist 25µM*, RXFP1 antagonist 16 and RXFP1 agonist inconclusive.
Screening O=C1CN(C(=O)c2cc3ccccc3oc2=O)C(c2ccc(F)cc2)c2cc(Br)ccc2N1 (stereo not given) returned gsp antag -19%, Giardia kill 15, FBPA coupling cs 2, gsp agonist -16% and RXFP1 agonist -1%.
`Cc1ccc2cc(C(c3nnnn3Cc3ccccc3)N3CCc4ccccc43)c(=O)[nH]c2c1` (stereo not given) gave gsp antag -4%, Giardia kill -11, FBPA coupling cs -7, gsp agonist 5%, RXFP1 antagonist 6 and RXFP1 agonist 0%.
`CCOC(=O)c1cc2c(=O)n3ccccc3nc2n(Cc2ccco2)c1=NC(=O)c1ccccc1Br` gave RXFP1 agonist 11%.
Cc1ccc(C2C(C(=O)c3cccs3)=C(O)C(=O)N2c2nnc(C)s2)cc1 (stereo not given) was read as gsp antag -8%, Giardia kill 16, FBPA coupling cs 1, gsp agonist 3%[15.4 µM], RXFP1 antagonist -1 and RXFP1 agonist 20µM*.
Screening Cn1cnnc1SCCCN1C(=O)c2cccc3cccc(c23)C1=O returned gsp antag -9%, Giardia kill 15, FBPA coupling cs 5, gsp agonist inconclusive, RXFP1 antagonist 1 and RXFP1 agonist 15%.
Screening Cc1ccc(CSc2nc3cccnc3n2Cc2ccc(C(=O)NC3CCCCC3)cc2)cc1 returned RXFP1 antagonist -4 and RXFP1 agonist 20µM*.
Screening Cc1ccc(S(=O)(=O)c2c(N)n(-c3ccccc3)c3nc4ccccc4nc23)cc1 returned gsp antag inconclusive, Giardia kill 3, FBPA coupling cs -1, gsp agonist 11%[15.4 µM], RXFP1 antagonist -9 and RXFP1 agonist 1%.
For O=C(CNC(=O)c1ccccc1)NCC(=O)OCC(=O)c1ccc2ccccc2c1 the results were Giardia kill 26.
Screening Cc1cccc(NC(=O)c2ccc([N+](=O)[O-])o2)c1C returned gsp antag -3%, Giardia kill -97*, FBPA coupling cs -1, gsp agonist -6%[15.4 µM], RXFP1 antagonist 5 and RXFP1 agonist -1%.
`CCOC(=O)c1cnc2ccc(Cl)cc2c1NCCN(C)C` gave gsp antag -10%, Giardia kill -1, FBPA coupling cs -57*, gsp agonist -26%, RXFP1 antagonist -2 and RXFP1 agonist -1%.
Screening COC(=O)c1ccccc1S(=O)(=O)N1CCc2nc(-c3ccc(OC)cc3C)c3c(c2C1)CO[C@@H](c1ccccc1)C3 returned FBPA coupling cs 2.
Screening COc1cccc(CC(=O)Nc2sc3c(c2C(N)=O)CCCC3)c1 returned gsp antag -3%, Giardia kill -3, FBPA coupling cs -2, gsp agonist 35µM*, RXFP1 antagonist 15 and RXFP1 agonist inconclusive.
COCCOCC(OC)OC was read as RXFP1 antagonist -10.
Screening CC1(C(=O)OCC(=O)Nc2nc(-c3ccc(F)c(F)c3)cs2)CC1(Cl)Cl (stereo not given) returned gsp antag 50µM*, Giardia kill -22, FBPA coupling cs 0, gsp agonist -31%, RXFP1 antagonist inconclusive and RXFP1 agonist -3%.
For Cc1nn(-c2ccccc2)c(Cl)c1C(=O)N1CCN(c2ncnc3c2cnn3-c2ccccc2)CC1 the results were gsp antag 13µM*, Giardia kill 1, FBPA coupling cs 1, gsp agonist 22%, RXFP1 antagonist inconclusive and RXFP1 agonist -1%.
For CC(=O)OCC1OC(n2cc(F)c(=O)[nH]c2=O)C(OC(C)=O)C1OC(C)=O (stereo not given) the results were gsp antag 11%, Giardia kill -1, gsp agonist 24% and RXFP1 antagonist 7.
Screening Cc1nnc(NC(=O)CCCCCN2C(=O)C3C4C=CC(C4)C3C2=O)s1 (stereo not given) returned gsp antag 50µM*, Giardia kill inconclusive, FBPA coupling cs 2, gsp agonist -119% and RXFP1 agonist 2%.
